Laboratory results published in ChEMBL document CHEMBL3988442, “University of Dundee, Small-Polar-MMV Screening Library” (2021).
“And” between values parts separate entries of the source, which are not always exact repeats. Equal values may be shown once. For part of these data: Entries with a potency or affinity are not part of this list.

What was measured:
Parameters in all cases: scale not given: direction of the effect not stated beside the values
[1] = target: Protein translocase subunit SecA (Escherichia coli (strain K12)) (UniProt P10408); experiment: Assay to Identify E. coli SecA ATPase Inhibitors; type: functional; settings: 30 µM
[2] = target: T1, Ubiquitin-activating enzyme e1, putative (Leishmania donovani (strain BPK282A1)) (UniProt E9BSI1); experiment: Leishmania donovani Ubiquitin Activating Enzyme (LdE1); type: functional; settings: 30 µM
T1 sequence (whole entry): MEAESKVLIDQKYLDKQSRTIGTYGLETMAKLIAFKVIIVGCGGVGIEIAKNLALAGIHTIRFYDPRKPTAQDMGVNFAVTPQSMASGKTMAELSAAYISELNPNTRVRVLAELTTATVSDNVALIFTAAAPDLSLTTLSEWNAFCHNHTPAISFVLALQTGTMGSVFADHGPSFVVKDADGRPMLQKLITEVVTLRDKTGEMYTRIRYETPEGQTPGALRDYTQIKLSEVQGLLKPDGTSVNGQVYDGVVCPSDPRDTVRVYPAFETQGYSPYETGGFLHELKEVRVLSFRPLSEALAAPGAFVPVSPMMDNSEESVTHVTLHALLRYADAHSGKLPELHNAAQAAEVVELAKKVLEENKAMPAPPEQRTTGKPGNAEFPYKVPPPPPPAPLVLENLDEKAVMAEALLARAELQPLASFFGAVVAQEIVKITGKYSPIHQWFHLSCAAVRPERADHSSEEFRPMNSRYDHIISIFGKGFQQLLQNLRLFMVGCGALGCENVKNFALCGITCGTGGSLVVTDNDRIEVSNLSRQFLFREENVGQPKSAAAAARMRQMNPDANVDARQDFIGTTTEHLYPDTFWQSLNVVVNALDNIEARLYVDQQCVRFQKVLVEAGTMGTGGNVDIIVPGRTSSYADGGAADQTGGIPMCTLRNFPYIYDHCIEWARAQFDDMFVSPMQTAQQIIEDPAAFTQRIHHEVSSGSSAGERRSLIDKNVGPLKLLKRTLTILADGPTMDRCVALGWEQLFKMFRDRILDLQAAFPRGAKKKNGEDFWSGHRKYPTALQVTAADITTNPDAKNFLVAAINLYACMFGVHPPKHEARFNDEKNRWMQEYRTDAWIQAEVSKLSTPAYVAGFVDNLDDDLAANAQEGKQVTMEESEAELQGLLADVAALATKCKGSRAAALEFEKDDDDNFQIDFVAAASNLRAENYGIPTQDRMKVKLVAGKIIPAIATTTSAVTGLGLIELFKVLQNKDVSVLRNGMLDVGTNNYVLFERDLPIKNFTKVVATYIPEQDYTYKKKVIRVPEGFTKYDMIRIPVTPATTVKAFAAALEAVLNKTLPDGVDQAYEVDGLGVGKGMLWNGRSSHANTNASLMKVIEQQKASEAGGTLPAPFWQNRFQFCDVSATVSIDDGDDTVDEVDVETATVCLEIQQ

[3] = target: AMP-activated protein kinase, AMPK (Homo sapiens) (UniProt P54646+O43741+P54619+Q9UGJ0+Q9Y478+Q13131+Q9UGI9); experiment: AMP-dependent Kinase enzyme assay. An in vitro enzyme assay that detects ADP turnover that is directly proportional to AMPK activity. This uses naive AMPK that is activated during the assay with MK-8722; type: functional; settings: 30 µM
[4] = target: Sialic acid-binding Ig-like lectin 9 (Homo sapiens) (UniProt Q9Y336); experiment: Hs-Siglec9 ALPHAscreen SOP 20170721; settings: 10 µM
[5] = tested on: Trypanosoma cruzi; experiment: Trypanosoma cruzi phosphomannomutase and mannose-1-phosphate guanylyltransferase assay; type: functional; settings: 10 µM
[6] = target: T2, Arginase-2, mitochondrial (Homo sapiens) (UniProt P78540); experiment: in vitro enzyme assay to detect the production of urea directly proportional to the activity of Arginase II; type: functional; settings: 33.3 µM; also: in the data most compounds retested in dose-response had high values
T2 sequence (whole entry): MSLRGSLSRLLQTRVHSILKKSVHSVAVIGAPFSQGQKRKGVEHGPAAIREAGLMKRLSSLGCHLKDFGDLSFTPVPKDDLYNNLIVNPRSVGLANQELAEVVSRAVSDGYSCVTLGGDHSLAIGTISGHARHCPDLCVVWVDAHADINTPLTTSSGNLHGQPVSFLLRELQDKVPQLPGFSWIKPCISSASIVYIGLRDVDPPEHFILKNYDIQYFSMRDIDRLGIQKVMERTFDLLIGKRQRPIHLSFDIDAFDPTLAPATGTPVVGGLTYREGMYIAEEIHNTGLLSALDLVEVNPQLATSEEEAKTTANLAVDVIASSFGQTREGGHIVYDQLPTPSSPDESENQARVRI

[7] = target: T3, Proteasome subunit beta (Trypanosoma cruzi) (UniProt O96673); experiment: Trypanosoma cruzi proteasome chymotrypsin-like activity (TcProtChymo) assay.; also: in the data most compounds retested in dose-response had high values; type: functional; settings: 9.37 µM
T3 sequence (whole entry): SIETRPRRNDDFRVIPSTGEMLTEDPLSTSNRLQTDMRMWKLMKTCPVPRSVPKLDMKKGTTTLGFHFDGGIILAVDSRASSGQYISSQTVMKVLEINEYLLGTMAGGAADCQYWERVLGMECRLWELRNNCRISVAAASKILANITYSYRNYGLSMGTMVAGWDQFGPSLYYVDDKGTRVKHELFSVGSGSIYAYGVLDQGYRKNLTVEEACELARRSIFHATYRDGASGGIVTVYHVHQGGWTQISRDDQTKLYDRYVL

[8] = species: Homo sapiens; experiment: To identify inhibition of the IFN signalling (Jak-Stat) pathway via expression of an eGFP reporter gene under the control of an IFN-stimulated response element (ISRE) containing MxA promoter.; type: functional; settings: 30 µM
[9] = target: T4, Tyrosyl-tRNA synthetase, putative (Trypanosoma cruzi (strain CL Brener)) (UniProt Q4DSP6); experiment: Trypanosoma cruzi tyrosyl tRNA synthetase (TcYRS) _High Tyrosine SOP; type: functional; settings: 30 µM; also: in the data most compounds retested in dose-response had high values
T4 sequence (whole entry): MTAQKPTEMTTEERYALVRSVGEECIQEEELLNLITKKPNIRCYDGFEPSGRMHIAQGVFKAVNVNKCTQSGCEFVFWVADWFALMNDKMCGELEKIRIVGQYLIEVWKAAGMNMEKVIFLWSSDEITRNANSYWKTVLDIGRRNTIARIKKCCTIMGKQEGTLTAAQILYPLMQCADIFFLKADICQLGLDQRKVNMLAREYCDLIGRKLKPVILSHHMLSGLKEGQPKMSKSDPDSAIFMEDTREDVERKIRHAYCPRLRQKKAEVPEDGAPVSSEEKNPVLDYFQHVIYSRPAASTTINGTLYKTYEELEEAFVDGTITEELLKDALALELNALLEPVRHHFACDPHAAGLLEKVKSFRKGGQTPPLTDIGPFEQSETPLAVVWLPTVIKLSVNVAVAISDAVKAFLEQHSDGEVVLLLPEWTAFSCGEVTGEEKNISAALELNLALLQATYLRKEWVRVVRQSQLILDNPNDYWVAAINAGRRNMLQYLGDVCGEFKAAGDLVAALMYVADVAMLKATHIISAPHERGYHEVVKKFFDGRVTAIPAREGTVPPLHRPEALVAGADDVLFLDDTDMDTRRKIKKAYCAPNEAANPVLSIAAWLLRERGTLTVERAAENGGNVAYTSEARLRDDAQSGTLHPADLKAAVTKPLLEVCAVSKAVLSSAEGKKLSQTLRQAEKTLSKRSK

[10] = target: T4, Tyrosyl-tRNA synthetase, putative (Trypanosoma cruzi (strain CL Brener)); experiment: Trypanosoma cruzi tyrosyl tRNA synthetase (TcYRS) SOP; type: functional; settings: 30 µM
[11] = target: Chromo domain-containing protein 1 (Saccharomyces cerevisiae (strain ATCC 204508 / S288c) (Baker's yeast)) (UniProt P32657); experiment: ScCHD-1 Enzyme Inhibition Assay; type: functional; settings: 30 µM; also: in the data most compounds retested in dose-response had high values
[12] = tested on: N/A; experiment: Trypanosoma cruzi proteasome luciferase counter-screen; type: functional; settings: 9.37 µM

Chain of Protein translocase subunit SecA (Escherichia coli (strain K12)) (P10408 whole entry): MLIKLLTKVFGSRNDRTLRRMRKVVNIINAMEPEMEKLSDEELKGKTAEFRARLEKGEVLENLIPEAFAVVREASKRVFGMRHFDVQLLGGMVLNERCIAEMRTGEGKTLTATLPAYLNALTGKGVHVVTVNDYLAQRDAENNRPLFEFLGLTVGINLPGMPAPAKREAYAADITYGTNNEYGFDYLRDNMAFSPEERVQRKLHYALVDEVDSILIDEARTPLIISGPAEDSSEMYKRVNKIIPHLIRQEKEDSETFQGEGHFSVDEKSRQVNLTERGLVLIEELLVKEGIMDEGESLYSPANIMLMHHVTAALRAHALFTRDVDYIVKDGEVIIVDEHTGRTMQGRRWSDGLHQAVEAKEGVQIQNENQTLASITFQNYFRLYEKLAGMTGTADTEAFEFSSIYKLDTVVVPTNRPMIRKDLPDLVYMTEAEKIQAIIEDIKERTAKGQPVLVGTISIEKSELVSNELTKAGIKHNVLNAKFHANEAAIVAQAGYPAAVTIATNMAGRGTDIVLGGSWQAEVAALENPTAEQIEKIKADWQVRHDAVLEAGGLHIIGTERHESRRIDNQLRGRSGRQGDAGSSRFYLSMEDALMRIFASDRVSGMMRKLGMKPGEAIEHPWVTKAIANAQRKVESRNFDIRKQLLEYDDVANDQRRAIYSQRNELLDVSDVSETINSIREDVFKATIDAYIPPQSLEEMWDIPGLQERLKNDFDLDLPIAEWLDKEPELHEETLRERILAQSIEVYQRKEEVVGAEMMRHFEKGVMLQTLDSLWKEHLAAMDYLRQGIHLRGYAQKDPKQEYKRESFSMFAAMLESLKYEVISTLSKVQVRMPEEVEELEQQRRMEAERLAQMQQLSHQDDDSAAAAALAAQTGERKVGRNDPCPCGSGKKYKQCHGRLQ
Chain of Chromo domain-containing protein 1 (Saccharomyces cerevisiae (strain ATCC 204508 / S288c) (Baker's yeast)) (P32657 whole entry, the tested form may be a part): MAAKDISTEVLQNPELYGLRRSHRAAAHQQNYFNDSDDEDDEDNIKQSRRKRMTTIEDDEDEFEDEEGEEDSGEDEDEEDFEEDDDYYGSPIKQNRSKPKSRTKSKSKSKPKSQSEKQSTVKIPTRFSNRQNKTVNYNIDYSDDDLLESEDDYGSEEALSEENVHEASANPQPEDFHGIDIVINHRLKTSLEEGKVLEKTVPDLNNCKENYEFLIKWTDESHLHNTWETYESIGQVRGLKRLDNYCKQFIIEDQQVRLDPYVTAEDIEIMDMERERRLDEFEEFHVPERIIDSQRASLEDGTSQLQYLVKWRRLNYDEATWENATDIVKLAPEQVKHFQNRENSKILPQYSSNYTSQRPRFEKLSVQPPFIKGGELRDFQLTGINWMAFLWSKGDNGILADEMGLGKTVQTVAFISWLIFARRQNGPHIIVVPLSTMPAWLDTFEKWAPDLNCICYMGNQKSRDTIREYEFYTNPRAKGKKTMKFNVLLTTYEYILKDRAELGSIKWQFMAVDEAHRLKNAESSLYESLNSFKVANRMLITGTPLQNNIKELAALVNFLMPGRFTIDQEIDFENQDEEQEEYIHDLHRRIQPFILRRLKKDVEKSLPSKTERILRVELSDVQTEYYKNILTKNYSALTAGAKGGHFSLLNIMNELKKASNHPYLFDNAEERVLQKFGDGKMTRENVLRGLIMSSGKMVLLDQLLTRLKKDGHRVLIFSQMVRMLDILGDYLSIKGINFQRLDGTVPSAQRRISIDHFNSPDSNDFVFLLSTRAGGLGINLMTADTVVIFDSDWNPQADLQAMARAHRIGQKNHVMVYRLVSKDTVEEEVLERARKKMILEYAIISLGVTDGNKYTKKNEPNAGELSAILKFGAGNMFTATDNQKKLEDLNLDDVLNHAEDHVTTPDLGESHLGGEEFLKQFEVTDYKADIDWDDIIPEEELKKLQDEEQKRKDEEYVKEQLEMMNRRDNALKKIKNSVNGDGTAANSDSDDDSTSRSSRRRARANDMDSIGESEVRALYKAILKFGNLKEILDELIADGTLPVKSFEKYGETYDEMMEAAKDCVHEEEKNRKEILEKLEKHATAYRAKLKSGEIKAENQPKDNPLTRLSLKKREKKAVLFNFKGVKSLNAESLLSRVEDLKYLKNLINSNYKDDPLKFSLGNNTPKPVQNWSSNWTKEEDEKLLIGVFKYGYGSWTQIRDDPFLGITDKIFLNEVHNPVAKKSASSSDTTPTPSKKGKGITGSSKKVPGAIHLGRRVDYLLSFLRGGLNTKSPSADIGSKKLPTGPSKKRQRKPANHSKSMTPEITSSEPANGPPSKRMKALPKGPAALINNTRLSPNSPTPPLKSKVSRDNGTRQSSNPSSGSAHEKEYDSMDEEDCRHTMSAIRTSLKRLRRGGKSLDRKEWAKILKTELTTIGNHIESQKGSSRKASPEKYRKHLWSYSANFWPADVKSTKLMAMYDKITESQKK
Chain of Sialic acid-binding Ig-like lectin 9 (Homo sapiens) (Q9Y336 whole entry): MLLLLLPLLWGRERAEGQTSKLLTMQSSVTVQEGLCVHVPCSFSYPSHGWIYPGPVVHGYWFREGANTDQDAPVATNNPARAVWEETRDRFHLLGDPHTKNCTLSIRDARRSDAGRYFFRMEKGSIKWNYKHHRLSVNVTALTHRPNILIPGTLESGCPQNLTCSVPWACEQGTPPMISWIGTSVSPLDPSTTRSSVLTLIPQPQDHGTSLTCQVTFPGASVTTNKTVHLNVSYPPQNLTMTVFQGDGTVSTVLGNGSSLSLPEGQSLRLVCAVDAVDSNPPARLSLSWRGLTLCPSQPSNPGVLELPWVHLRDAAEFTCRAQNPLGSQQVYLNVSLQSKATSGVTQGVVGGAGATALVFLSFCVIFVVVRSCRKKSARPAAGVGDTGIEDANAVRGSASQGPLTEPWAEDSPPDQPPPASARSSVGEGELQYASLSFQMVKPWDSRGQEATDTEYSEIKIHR

| SMILES | Percent Effect [1] [%] | Percent Effect [2] [%] | Percent Effect [3] [%] | Percent Effect [4] [%] | Percent Effect [5] [%] | Percent Effect [6] [%] | Percent Effect [7] [%] | Percent Effect [8] [%] | Percent Effect [9] [%] | Percent Effect [10] [%] | Percent Effect [11] [%] | Percent Effect [12] |
| --- | --- | --- | --- | --- | --- | --- | --- | --- | --- | --- | --- | --- |
| Cc1ccc(-n2nnc(C(=O)Nc3cc(C)nn3C)c2C2CC2)cc1 | -8.29 | 5.41 | 1.63 | -1.73 | -3.99 | 1.66 | 8.98 | 33.1 | 3.96 | 1.22 | 1 | – |
| Cn1cnnc1C1CCCN(C(=O)NCCNc2ccccn2)C1 (stereo unspecified) | -5.92 | 18.2 | 3.59 | 4.46 | 0.881 | 6.53 | 9.78 | 4.54 | 7.62 | 18.8 | -9.77 | – |
| O=C(c1cc(F)ccc1F)C1CCN(C(=O)c2ccccn2)CC1 | -3.32 | 13 | 3.21 | -2.77 | 1.27 | 3.58 | 17.1 | 21.7 | 7.62 | 23.5 | -13.2 | – |
| CC(C)Cc1noc(CN2CCN(c3nccs3)CC2)n1 | -8.59 | 10.4 | 5.21 | 0.0825 | -5.99 | -2.13 | 6.25 | 33.3 | 0.971 | 7.32 | -3.68 | – |
| CCc1n[nH]c(C2CN(C(=O)c3cnc(C)s3)CCO2)n1 (stereo unspecified) | -5.53 | 12.7 | -5.15 | 12.5 | 5 | -1.9 | -3.03 | -0.688 | 3.45 | 8.86 | -5.66 | – |
| O=C(COc1cccc2c1CCC2=O)NCCOc1ccccc1 | -0.203 | 2.63 | -0.945 | -8.98 | -6.33 | 3.55 | 9.68 | 40.1 | -1.06 | 0 | -2.69 | – |
| CN(Cc1cc[nH]n1)C(=O)c1cccc(CCC(C)(C)O)c1 | -4.29 | -2.67 | 0.5 | 1.39 | -5.16 | -0.521 | – | -13.1 | 0.546 | 3.7 | -5.03 | 6.9% and 8.45% |
| O=C(O)C1(Cc2cc(-c3cccc(F)c3)no2)CCOCC1 | -3.27 | 6.76 | 11.7 | 6.38 | -3.75 | -3.02 | 7.8 | -7.88 | 2.15 | 3.9 | -5.82 | – |
| O=C(C(CNCc1ccsc1)c1ccccc1)N1CCOCC1 (stereo unspecified) | -5.96 | 5.2 | -2.02 | 3.85 | 1.87 | 5.52 | 6.49 | -32.4 | 1.07 | 1.24 | 1.41 | – |
| CCCNC(=O)CN1CCN(Cc2csc(C(C)(C)C)n2)CC1 | -7.74 | 2.53 | -2.27 | 0.111 | -4.63 | -1.14 | -7.62 | 20.3 | 2.46 | -3.8 | -1.83 | – |
| Cc1cc(-c2cnc(N3CCCC(C)C3)nc2-c2cccnc2C)on1 (stereo unspecified) | -7.33 | 1.35 | 6.26 | -5.16 | -5.93 | -5.34 | 8.74 | 59.4 | -8.6 | -3.9 | -22.2 | – |
| COCC(NC(=O)c1cnn(C)c1)c1cccc(C(F)(F)F)c1 (stereo unspecified) | -8.86 | 0 | -3.2 | -6.41 | -4.11 | 0.455 | 7.28 | -1.62 | 0 | 0 | 0.364 | – |
| CN(Cc1ccco1)Cc1ccccc1CNC(=O)c1cc[nH]n1 | -2.78 | 0 | -0.254 | 5.67 | -6.56 | 0.952 | 15.2 | 18.9 | 1.59 | 4.88 | -4.37 | – |
| CCc1nc(NCCCOC)c2c(n1)c(C)nn2C | 0.06 | 17.3 | 0.763 | 2.98 | 1.18 | -0.176 | 20.1 | 29.9 | 5.29 | 17.9 | -11.5 | – |
| CN(C)CCCNC(=O)CNC(=O)N1CCc2c([nH]c3ccccc23)C1 | -6.34 | -1.33 | 20.1 | -2.5 | -2.16 | -10.4 | 9.06 | 13.6 | 1.06 | -5.13 | -6.13 | – |
| O=C(C1=CCCC1)N1C[C@@H]2COC[C@]2(COc2cccnc2)C1 | -2.49 | 2.7 | 7.33 | 5.37 | -1.27 | 5.41 | – | 0.513 | 0 | -2.56 | 4.29 | 7.45% and 8.06% |
| O=C(NCC1CC1)[C@H]1CC[C@@H]2[C@@H](CCN2Cc2ccoc2)O1 | -9.56 | 16.2 | -3.1 | 26 | 4.99 | 3.23 | 4.72 | -7.7 | 4.3 | 6.17 | -12.2 | – |
| Cc1nc(CN2CCCN(CC(=O)Nc3cccnc3)CC2)no1 | -3.59 | 18.2 | 4.53 | -8.79 | -0.294 | 4.84 | – | 23.7 | 5.71 | 9.41 | -14 | 15.2% and 14.2% |
| CC(NC(=O)NCCNc1ncccn1)c1cccs1 (stereo unspecified) | -2.16 | 31.2 | 32.1 | 6.3 | 7.12 | -2.49 | 4.9 | 12.3 | 8.74 | 24.4 | -9.75 | – |
| CCCc1nc(C)cc(N2CCC3(CCC(=O)N(CCOC)C3)CC2)n1 | -4.76 | 10.8 | -6.4 | -1.18 | -0.489 | -0.744 | 10.9 | -7.21 | 4.3 | 13.6 | -3.56 | – |
| CC(C)Oc1ncnc2c1CCN(Cc1cccs1)CC2 | 3.01 | 0 | 24.6 | 8.66 | -0.193 | -43.9 | 3.76 | 8.59 | 6.25 | 10 | -1.96 | – |
